In PubChem BioAssay:
Calls of active or inactive are those of the source. Cut-off read from the data, not from the text of the source, unless noted: active = inhibition above about 80%; inactive = the rest.

How the values were obtained:
[1] = CRL2098 osteosarcoma cell growth inhibition, synergistic combos for chromothripsis tumors, BGB or cisplatin IC20 combos (AID 1671454); conditions: CRL2098 osteosarcoma cells, drug combinations, stronger effect = higher value;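 note: cells exposed for 96 h before readout; 0% = vehicle DMSO and 100% = killing by high DMSO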
[2] = HD-MB03 medulloblastoma cell growth inhibition, synergistic combos for chromothripsis tumors, BGB or cisplatin IC20 combos (AID 1671455; in the data active = inhibition above about 83%;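 note: 0% = vehicle DMSO and 100% = high DMSO as cytotoxic control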); conditions: HD-MB03 medulloblastoma cells, stronger effect = higher value
[3] = UWB1.289 ovarian carcinoma cell growth inhibition, synergistic combos for chromothripsis tumors, BGB or cisplatin combos (AID 1671456); conditions: UWB1.289 ovarian carcinoma cells, stronger effect = higher value;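 note: cells exposed to compound for four days; 0% = vehicle DMSO and 100% = killing by high DMSO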
[4] = LFS_MB_2R medulloblastoma cell growth inhibition, synergistic combos for chromothripsis tumors, cisplatin combos (AID 1671457); conditions: LFS_MB_2R medulloblastoma cells, stronger effect = higher value;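 note: cells exposed to compound for four days before readout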
[5] = MDA-MB-436 breast carcinoma cell growth inhibition, synergistic combos for chromothripsis tumors, BGB or cisplatin combos (AID 1671458; call rule not given here;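 note: cells exposed for 96 hours; 0% = vehicle DMSO and 100% = killing by high DMSO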); conditions: MDA-MB-436 breast carcinoma growth inhibition, drug combinations, stronger effect = higher value
[6] = UWB1.289_BRCA1 ovarian cancer growth, cell-based, BGB or cisplatin combinations (AID 1671459); conditions: UWB1.289 BRCA1 ovarian carcinoma, drug combinations, stronger effect = higher value
[7] = human astrocyte viability loss, single and combined drugs, cytotoxicity control for chromothriptic childhood tumor combination screen, cell-based, BGB or cisplatin IC20 combos (AID 1671460); conditions: Human astrocytes, drug combinations, stronger effect = higher value;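 note: cells exposed to compounds for 96 hours before viability readout; 0% = vehicle and 100% = killing control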
[8] = growth inhibition of BT084 medulloblastoma cells, cell-based, ICGC_MB145, cisplatin and BGB IC40 combos (AID 1671461); conditions: drug combinations, stronger effect = higher value;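 note: cells exposed to drugs for 96 hours; 0% = vehicle DMSO and 100% = high DMSO full killing control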
[9] = growth inhibition of RCMB18 medulloblastoma cells, cell-based, cisplatin and BGB IC40 combos (AID 1671462); conditions: stronger effect = higher value;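 note: cells exposed to compound for four days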
[10] = growth inhibition of CRL1545 osteosarcoma cells, cell-based, cisplatin and BGB IC20 combos (AID 1671464); conditions: stronger effect = higher value;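 note: cells exposed to compound for 96 hours before readout; 0% = vehicle DMSO and 100% = high DMSO killing control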
[11] = LFS_MB_P medulloblastoma growth inhibition, cell-based, chromothripsis tumors, cisplatin or BGB combos (AID 1671449); conditions: LFS_MB_P medulloblastoma cells;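 note: cells exposed for 96 hours; 0% = vehicle DMSO and 100% = killing by high DMSO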
[12] = HDN33 neuroblastoma growth inhibition, cell-based, chromothripsis tumors, cisplatin or BGB combos (AID 1671450); conditions: HDN33 neuroblastoma cells, stronger effect = higher value;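 note: cells exposed to compound for four days; 0% = vehicle DMSO and 100% = cell killing by high DMSO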
[13] = ICB984 medulloblastoma cell growth inhibition, synergistic combos for chromothripsis tumors, cisplatin or BGB combos (AID 1671451; call rule not given here;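 note: cells exposed for 96 hours before readout; 0% = vehicle DMSO and 100% = killing by high DMSO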); conditions: ICB984 medulloblastoma cells, drug combinations, stronger effect = higher value
[14] = LFS_MB_1R medulloblastoma cell growth inhibition, synergistic combos for chromothripsis tumors, cisplatin or BGB combos (AID 1671452); conditions: LFS_MB_1R medulloblastoma cells, stronger effect = higher value;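 note: cells exposed for 96 hours before readout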
[15] = HTB85 osteosarcoma cell growth inhibition, synergistic combos for chromothripsis tumors, BGB or cisplatin IC20 combos (AID 1671453); conditions: HTB85 osteosarcoma cells, drug combinations, stronger effect = higher value;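 note: cells exposed for 96 hours before readout; 0% = vehicle DMSO and 100% = high DMSO killing control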
[16] = measured here: combination with BGB at IC20, at 0.5 µM
[17] = measured here: combination with cisplatin at IC20, at 0.5 µM
[18] = measured here: combo with BGB at IC20, at 0.5 µM
[19] = measured here: combo with cisplatin at IC20, at 0.5 µM
[20] = measured here: inhibition with BGB combination, at 0.05 µM
[21] = measured here: inhibition with cisplatin combination, at 0.05 µM
[22] = measured here: combination with cisplatin, at 0.5 µM
[23] = measured here: combination with cisplatin, at 5 µM
[24] = measured here: BGB combination, at 0.5 µM
[25] = measured here: BGB combination, at 5 µM
[26] = measured here: cisplatin combination, at 0.5 µM
[27] = measured here: cisplatin combination, at 5 µM
[28] = BGB combination, concentration series, at 5 µM
[29] = cisplatin combination, concentration series, at 5 µM
[30] = measured here: combo with BGB IC20, at 0.5 µM
[31] = measured here: combo with cisplatin IC20, at 0.5 µM
[32] = cisplatin combination, at 0.5 µM
[33] = measured here: BGB IC40 combination 0.05 uM, at 0.05 µM
[34] = measured here: BGB IC40 combination, at 0.05 µM
[35] = measured here: with BGB IC20 combination, at 0.5 µM
[36] = measured here: with cisplatin IC20 combination, at 0.5 µM
[37] = measured here: combination with BGB IC40, at 0.05 µM

## COc1nc(N)nc2c1ncn2[C@@H]1O[C@H](CO)[C@@H](O)[C@H]1O
[1]; at 0.5 µM
  inhibition: -31.4% (inactive)
[1]; [16]
  inhibition: -18.4%
[1]; [17]
  inhibition: -84.8%
[2]; at 0.5 µM
  inhibition: -9.1% (inactive)
[2]; [18]
  inhibition: -11%
[2]; [19]
  inhibition: -9.78%
[3]; at 0.5 µM
  inhibition: -10.1% (inactive)
[3]; [20]
  inhibition: -8.96%
[3]; [21]
  inhibition: -25.3%
[4]; at 0.5 µM
  inhibition: -9.84% (inactive)
[4]; [22]
  inhibition: -1.3%
[4]; [23]
  inhibition: 9.04%
[5]; at 0.5 µM
  inhibition: -1.85% (inactive)
[5]; [24]
  inhibition: 1.63%
[5]; [25]
  inhibition: -10.7%
[5]; [26]
  inhibition: -1.11%
[5]; [27]
  inhibition: -9.18%
[6]; [28]
  inhibition: -2.42%
[6]; at 0.5 µM
  inhibition: -5.52% (inactive)
[6]; [29]
  inhibition: 1.78%
[7]; at 0.5 µM
  inhibition: -6.61% (inactive)
[7]; [30]
  inhibition: -1.7%
[7]; [31]
  inhibition: -14.9%
[8]; at 0.5 µM
  inhibition: 7.93% (inactive)
[8]; [32]
  inhibition: -30.4%
[8]; cisplatin combination, at 5 µM
  inhibition: 16.2%
[8]; [33]
  inhibition: 42.2%
[8]; single agent, at 5 µM
  inhibition: -18%
[9]; at 0.5 µM
  inhibition: -13.9% (inactive)
[9]; cisplatin combo, at 5 µM
  inhibition: -23.5%
[9]; [34]
  inhibition: -4.14%
[9]; [22]
  inhibition: -19%
[9]; single agent, at 5 µM
  inhibition: 15.2%
[10]; at 0.5 µM
  inhibition: -24.6% (inactive)
[10]; [35]
  inhibition: -20.2%
[10]; [36]
  inhibition: -28.8%
[10]; single agent, at 0.05 µM
  inhibition: -9.67%
[10]; single agent, at 5 µM
  inhibition: -66.7%

## CO[C@H]1/C=C/O[C@@]2(C)Oc3c(C)c(O)c4c(O)c(c5c(c4c3C2=O)=NC2(CCN(CC(C)C)CC2)N=5)NC(=O)/C(C)=C\C=C\[C@H](C)[C@H](O)[C@@H](C)[C@@H](O)[C@@H](C)[C@H](OC(C)=O)[C@@H]1C
[11]; at 0.5 µM, stronger effect = higher value
  inhibition: 6.6% (inactive)
[11]; measured here: combination with BGB IC20, at 0.005 µM
  inhibition: -30.2%
[11]; measured here: combination with BGB IC40, at 0.005 µM
  inhibition: -46.5%
[11]; [37]
  inhibition: -18.6%
[11]; measured here: combination with cisplatin, at 0.5 µM, stronger effect = higher value
  inhibition: 63%
[11]; measured here: combination with cisplatin, at 5 µM, stronger effect = higher value
  inhibition: -0.387%
[12]; BGB combo, at 5 µM
  inhibition: -22.5%
[12]; at 0.5 µM
  inhibition: 1.4% (inactive)
[12]; cisplatin combo, at 5 µM
  inhibition: -9.76%
[12]; [35]
  inhibition: -13.2%
[12]; [36]
  inhibition: 8.47%
[12]; single agent, at 5 µM
  inhibition: 11%
[13]; BGB IC20 combo, at 0.005 µM
  inhibition: 3.39%
[13]; BGB IC40 combo, at 0.005 µM
  inhibition: 6.3%
[13]; BGB IC40 combo, at 0.05 µM
  inhibition: 12%
[13]; at 0.5 µM
  inhibition: -8.24% (inactive)
[13]; cisplatin combo, at 0.05 µM
  inhibition: 7.56%
[13]; cisplatin combo, at 0.5 µM
  inhibition: -8.29%
[13]; cisplatin combo, at 5 µM
  inhibition: 0.667%
[13]; measured here: 5 uM single agent, at 5 µM
  inhibition: -5.87%
[14]; at 0.5 µM
  inhibition: -1.23% (inactive)
[14]; [37]
  inhibition: -1.35%
[14]; [22]
  inhibition: 1.03%
[14]; [23]
  inhibition: -6.05%
[15]; at 0.5 µM
  inhibition: 5.7% (inactive)
[15]; measured here: with BGB IC20, at 0.5 µM
  inhibition: 19%
[15]; measured here: with BGB IC20, at 5 µM
  inhibition: 26.5%
[15]; measured here: with cisplatin IC20, at 0.5 µM
  inhibition: -4.7%
[15]; measured here: with cisplatin IC20, at 5 µM
  inhibition: 9.84%
[15]; single agent, at 5 µM
  inhibition: 14.9%
[1]; at 0.5 µM
  inhibition: 1.32% (inactive)
[1]; [16]
  inhibition: -21.2%
[1]; [17]
  inhibition: 29.4%
[2]; at 0.5 µM
  inhibition: 5.15% (inactive)
[2]; [18]
  inhibition: 7.14%
[2]; [19]
  inhibition: 3.29%
[3]; at 0.5 µM
  inhibition: 1.18% (inactive)
[3]; [20]
  inhibition: 4.24%
[3]; [21]
  inhibition: -0.452%
[4]; at 0.5 µM
  inhibition: 1.7% (inactive)
[4]; [22]
  inhibition: 13.1%
[4]; [23]
  inhibition: 18.7%
[5]; at 0.5 µM
  inhibition: 0.36% (inactive)
[5]; [24]
  inhibition: 1.73%
[5]; [25]
  inhibition: -12.5%
[5]; [26]
  inhibition: -2.44%
[5]; [27]
  inhibition: -1.97%
[6]; [28]
  inhibition: -1.95%
[6]; at 0.5 µM
  inhibition: 1.5% (inactive)
[6]; [29]
  inhibition: 4.45%
[7]; at 0.5 µM
  inhibition: -10.5% (inactive)
[7]; [30]
  inhibition: -5.38%
[7]; [31]
  inhibition: -10.5%
[8]; at 0.5 µM
  inhibition: 0.406% (inactive)
[8]; [32]
  inhibition: -4.06%
[8]; cisplatin combination, at 5 µM
  inhibition: -22.6%
[8]; [33]
  inhibition: -14.2%
[8]; single agent, at 5 µM
  inhibition: 14.2%
[9]; at 0.5 µM
  inhibition: -2.39% (inactive)
[9]; cisplatin combo, at 5 µM
  inhibition: 17.1%
[9]; [34]
  inhibition: -17.4%
[9]; [22]
  inhibition: -9.55%
[9]; single agent, at 5 µM
  inhibition: 16.6%
[10]; at 0.5 µM
  inhibition: 7.88% (inactive)
[10]; [35]
  inhibition: -2.39%
[10]; [36]
  inhibition: 11.6%
[10]; single agent, at 0.05 µM
  inhibition: 4.52%
[10]; single agent, at 5 µM
  inhibition: -19.7%
